Bioassay records: PubChem, The Scripps Research Institute Molecular Screening Center
In the library only some 2.8% were active in any assay of this set; here they are far more common.
SMARCA2 act – SMARCA2 (BRM) function activators, primary screen, cell-based, luminescence, high throughput. MG213 cells, MMTV-luciferase reporter, dexamethasone, overnight. activation, % at 9.1 µM. 370,000 compounds, 1% hits. AID 652017, 2013; in the data active means activation above about 7.8%
KLK7 zymogen act – proKLK7 zymogen activators, primary screen, biochemical, fluorescence intensity; purified proKLK7, EDANS-DABCYL substrate fluorescence; 100% is mature enzyme control, 0% vehicle; Kallikrein-7 (Homo sapiens), P49862; activation, % at 7 µM; 370,000 compounds, 0.9% hits;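 active means activation above the mean of all tested compounds plus 3 SD, computed per campaign excluding outliers beyond control limits, cut at about 13% in these data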
Target sequence (P49862 whole entry, looked up): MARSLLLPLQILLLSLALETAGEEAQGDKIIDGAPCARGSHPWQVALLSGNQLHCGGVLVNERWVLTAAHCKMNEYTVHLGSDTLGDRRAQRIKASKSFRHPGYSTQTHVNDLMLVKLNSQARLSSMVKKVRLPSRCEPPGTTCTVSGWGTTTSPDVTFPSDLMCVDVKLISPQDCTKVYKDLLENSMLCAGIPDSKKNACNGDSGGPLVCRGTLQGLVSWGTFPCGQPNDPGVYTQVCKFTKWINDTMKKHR
MsrA inh – bovine MsrA enzyme inhibitors, primary screen, biochemical, absorbance, HTS. Methionine sulfoxide reductase A (Bos taurus). purified bovine MsrA, absorbance read-out. inhibition, % at 15.5 µM. 360,000 compounds, 0.75% hits; in the data active means inhibition above about 4.5%
bovine MsrA act – bovine MsrA enzyme activators, primary screen, biochemical, absorbance, HTS; Methionine sulfoxide reductase A (Bos taurus); purified bovine MsrA, absorbance read-out; activation, % at 10.6 µM; 360,000 compounds, 0.3% hits; in the data active means activation above about 7.5%
SMARCA2 act conf – SMARCA2 (BRM) function activators, confirmation, cell-based, luminescence, triplicate. shares compounds with SMARCA2 act. MG213 cells, MMTV-luciferase with dexamethasone, overnight; MG213 cells expressing E1A, Rb sequestered; DMSO wells 0%, reference activator 100%. activation, % at 9.1 µM. 3,500 compounds, 30% hits. AID 652260, 2013;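 active means activation above its plate's cutoff, the mean activation of tested wells plus 3 SD, cut at about 7.9% in these data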
VP16 Luc act – GAL4-VP16 luciferase reporter activation, counter-screen for SMARCA2 (BRM) activator project, cell-based, pG5luc, luminescence, high throughput; shares compounds with SMARCA2 act; HEK293 GAL4-VP16 pG5luc reporter; scaled: DMSO wells 0%, SAHA wells 100%; activation, % at 9.1 µM; 3,500 compounds, 41% hits; AID 686939, 2013;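 active means activation above the solvent-only control well mean plus 3 SD, averaged across control plates, cut at about 5.2% in these data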
Large screens that a line does not name were inactive (follow-up assays come after a bar, where shown).

Cc1ccc(CNC(=O)C2(C)CCN2C(=O)Cc2ccc(C(C)(C)C)cc2)cc1 (stereo not given)	none
CC(=O)Nc1cc(-c2ccc(CO)cc2)cn2c(-c3cccc(C(F)(F)F)c3)cnc12	none
CN(CC(=O)Nc1ccccc1Br)C(=O)c1ccc(-c2ccc(Cl)cc2)o1	SMARCA2 act 8.9 | SMARCA2 act conf inactive | VP16 Luc act inactive
O=C(CSc1cccc[n+]1[O-])Nc1ccccc1Oc1ccccc1	SMARCA2 act 8.4 | SMARCA2 act conf 10 | VP16 Luc act inactive
O=C1NC(Cc2ccccc2)C(=O)N1Cc1ccccc1 (stereo not given)	none
CCn1c(=O)cc(SCC(=O)Nc2ccc(C)cn2)c2ccccc21	SMARCA2 act 9.2 | SMARCA2 act conf 15 | VP16 Luc act inactive
COc1ccc(Cn2cc(COC(=O)N3CCCC3)nn2)cc1	none (no result: MsrA inh, bovine MsrA act)
COc1ccc2c(c1)c1ccccc1n2C	SMARCA2 act 8.9 | SMARCA2 act conf inactive | VP16 Luc act inactive
CCOC(=O)C[n+]1c(C)csc1C	SMARCA2 act 8.6 | SMARCA2 act conf inactive | VP16 Luc act inactive
CC(C)(C)OC(=O)N1CCC(C(=O)Nc2ccc(C(=O)N3CCCCC3)cc2)CC1	none
CCCN(C(=O)CSCC(=O)Nc1ccc(OC)cc1)c1c(N)n(Cc2ccccc2)c(=O)[nH]c1=O	none
O=C(NC1CCCCCC1)c1cc2ccccc2oc1=O	SMARCA2 act 8.9 | SMARCA2 act conf inactive | VP16 Luc act 12
N#CC(Cc1ccc(OC(F)F)cc1)c1nc2ccccc2[nH]1 (stereo not given)	none
COc1ccc2c(c1OC)C(=O)N(c1ccc(C)cc1)C2	SMARCA2 act 9.4 | SMARCA2 act conf 14 | VP16 Luc act 8.4
CCOC(=O)c1sc(=NC(=O)c2ccc(Cl)s2)n(C)c1C	none
N#Cc1c(NCCN)nc(-c2ccco2)c2c1CCCC2	SMARCA2 act 9.7 | SMARCA2 act conf 30.7 | VP16 Luc act inactive
CC(C)(C)n1c(O)c2n(c1=O)Cc1ccccc1N=C2c1ccccc1	none
Cc1ccc(Cn2ncc(Cl)c(Cl)c2=O)cc1	none
COC(=O)c1cc(-c2cccc3ccccc23)c(=O)n2c1CCC2	none (no result: MsrA inh, bovine MsrA act)
C=C1c2ccccc2NC(=O)N1c1ccc(OC)cc1	SMARCA2 act 9.1 | SMARCA2 act conf 13.3 | VP16 Luc act inactive
CC(=O)OCC(COC(C)=O)(CN1C(=O)c2ccccc2C1=O)CN1C(=O)c2ccccc2C1=O	none (no result: bovine MsrA act)
C=CCn1c(=O)c2ccccc2n2c(SCc3nc4ccccc4s3)nnc12	none
CC(C)CN(CC(C)C)c1ccc(/C=N/n2cnnc2)cc1[N+](=O)[O-]	none
CC(=O)O[C@@H]1[C@@H](OC(C)=O)[C@H](n2ccc3cc([N+](=O)[O-])ccc32)OC[C@@H]1OC(C)=O	none
COc1cc2c(cc1OC)-c1cc(Nc3ccc(C)cc3)nc(=O)n1CC2	SMARCA2 act 9.9 | SMARCA2 act conf 9.2 | VP16 Luc act inactive
Cc1ccc(-n2c(SCC(N)=O)nc3c(c2=O)C2(CCCC2)Cc2ccccc2-3)cc1	SMARCA2 act 8.0 | SMARCA2 act conf inactive | VP16 Luc act inactive
Cc1ccc(CNC(=O)COC(=O)c2ccc(S(=O)(=O)NCc3ccco3)cc2)cc1	none
CC(=O)N/C(=N\c1nc(C)cc(C)n1)Nc1ccccc1Cl	SMARCA2 act 8.3 | SMARCA2 act conf inactive | VP16 Luc act inactive
COc1cccc(CNS(=O)(=O)c2c(C(=O)N3CCCCCC3)c(C)n(C)c2C)c1	SMARCA2 act 9.8 | SMARCA2 act conf inactive | VP16 Luc act inactive
Cc1ccc(Nc2cccccc2=O)cc1	SMARCA2 act 9.3 | SMARCA2 act conf inactive | VP16 Luc act 8.4
Cc1ccc(S(=O)(=O)N2[C@@H](CO)CO[C@H]2CC(=O)c2ccccc2)cc1	none (no result: bovine MsrA act)
COc1ccc2nc(NC(=O)CSc3cn[nH]n3)sc2c1	none
Cc1ccccc1N(CC(=O)N1CCN(Cc2ccccc2)CC1)S(C)(=O)=O	none
O=C1c2ccccc2C(=O)c2c(NCc3cccnc3)cccc21	none
CCn1cc(Br)c(C(=O)Nc2cccc(SC)c2)n1	SMARCA2 act 8.0 | SMARCA2 act conf inactive | VP16 Luc act inactive
CCN1CCN(c2ccc(S(=O)(=O)N3CCCCC3)cc2NC(=O)c2ccc(C)c(C)c2)CC1	none
COc1ccc(NC(=O)COc2coc(CN3c4ccccc4CC3C)cc2=O)cc1 (stereo not given)	none
CCOc1cccc(/C=C/c2ccc3cccc(O)c3n2)c1O	SMARCA2 act 12 | SMARCA2 act conf 12 | VP16 Luc act 18
O=C(Nc1ccc(F)cc1)OCc1cn(Cc2cccc(C(F)(F)F)c2)nn1	none (no result: MsrA inh, bovine MsrA act)
O=C(NC(=S)NCc1nc2ccccc2[nH]1)c1ccc(F)cc1	SMARCA2 act 9.9 | SMARCA2 act conf inactive | VP16 Luc act inactive
Nc1cccn2c(-c3ccc(Cl)cc3)cnc12	SMARCA2 act 9.3 | SMARCA2 act conf 15 | VP16 Luc act 20
CC(=O)Nc1ccc2c(c1)C(=O)N(C)[C@H]1CC[C@H](CC(=O)NCc3ccc(F)cc3)O[C@@H]1CO2	none (no result: MsrA inh, bovine MsrA act)
Cc1ccc(/C=C/C(=O)N2CCc3ccccc32)o1	none
C[C@@H](CO)NC(=O)c1[nH]cnc1C(=O)Nc1ccccc1	none (no result: bovine MsrA act)
O=C(/C=C/c1ccccc1)Nc1cccc(C(=O)NC2CC2)c1	SMARCA2 act 12.5 | SMARCA2 act conf inactive | VP16 Luc act 6.7
Cc1cc(N2CCOCC2)nc2ccc(NC(=O)CCC(=O)N3CCN(c4ccccc4)CC3)cc12	SMARCA2 act 8.2 | SMARCA2 act conf inactive | VP16 Luc act 5.4
CCN(CC)CCNc1ccc(C)c2sc3ccc(O)cc3c(=O)c12	SMARCA2 act 8.4 | SMARCA2 act conf 18.2 | VP16 Luc act inactive
Cc1cc(=O)oc(C)c1C(=O)Nc1cccc2ccccc12	none
O=C(CCCc1ccccn1)c1ccc(-c2ccccc2)cc1	SMARCA2 act 8.6 | SMARCA2 act conf inactive | VP16 Luc act 6.4
O=C(CSc1nnc(NC(=O)c2ccccc2)s1)NCC1CCCO1 (stereo not given)	SMARCA2 act 9.4 | SMARCA2 act conf inactive | VP16 Luc act 6.5
